DRD3 agonist: activates the human D3 dopamine receptor | D3R DiscoveRx beta-arrestin cells, luminescence, 90 min | max activation, % | 410,000 tested, 0.58% active | AID 652048; in the data active = max activation above about 30%; also: 0% is about no effect
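Cells at 1500/well, incubated overnight, then treated with pinned compounds (dopamine as control) for 90 min at 37 degrees C. DiscoveRx reagent added for 30 - 60 minutes at room temperature; luminescence read.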
D1 antagonist: human D1 dopamine receptor antagonism; P21728; HEK293 TREx D1 cells, calcium flux, dopamine EC80; hits give low values; activity change, negative = inhibition, % at 10 µM; 360,000 tested, 3.2% active; AID 504652; in the data active = activity change below about -30%; also: % is scaled to controls: 0 for no effect and ±100 for the full control effect
Target sequence (P21728 whole entry, looked up): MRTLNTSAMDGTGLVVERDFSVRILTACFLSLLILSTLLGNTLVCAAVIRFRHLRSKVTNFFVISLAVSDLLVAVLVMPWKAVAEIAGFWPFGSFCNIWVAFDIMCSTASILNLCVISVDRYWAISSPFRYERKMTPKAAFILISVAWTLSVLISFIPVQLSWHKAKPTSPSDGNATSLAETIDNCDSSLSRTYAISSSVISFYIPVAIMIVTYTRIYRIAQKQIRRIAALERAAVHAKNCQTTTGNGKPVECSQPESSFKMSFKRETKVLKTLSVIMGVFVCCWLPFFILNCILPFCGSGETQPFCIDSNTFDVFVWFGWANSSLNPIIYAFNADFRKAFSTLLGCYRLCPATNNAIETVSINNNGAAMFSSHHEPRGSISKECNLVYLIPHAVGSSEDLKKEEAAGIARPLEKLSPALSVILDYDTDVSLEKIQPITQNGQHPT
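After overnight tetracycline induction at 30 C, force-coupled D1 HEK293 cells took up a no-wash calcium dye at room temperature. Compounds were added and monitored 180 s, and the response to EC80 dopamine was then recorded.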
D1 PAM: human D1 dopamine receptor positive modulation | potentiation, % at 10 µM | HEK293 TREx D1 cells, calcium flux, dopamine EC20 potentiation | AID 504651 | P21728 | 360,000 tested, 0.036% active; in the data active = potentiation above about 30%; also: 0% is about no effect
DRD3 antagonist: antagonists of human D3 dopamine receptor; P35462; D3R cells, DiscoveRx beta-arrestin luminescence, antagonist mode; hits give low values; max response, negative = inhibition, %; 360,000 tested, 2.5% active; in the data active = max response below about -50%; inconclusive = no clear call, values can overlap the other calls; also: % is scaled to controls: 0 for no effect and ±100 for the full control effect
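Cells plated overnight at 1500 cells/well, then exposed to library compounds with dopamine controls for 90 minutes at 37 degrees C. DiscoveRx reagent added for 30–60 minutes at room temperature; luminescence read, quantitative HTS format.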
D1 ag: agonists of human D1 dopamine receptor; P21728; HEK293 T-REx D1 cells, calcium flux, agonist mode; activation, % at 2 µM; 360,000 tested, 1% active; in the data active = activation above about 30%; also: 0% is about no effect
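Tetracycline-induced HEK293 TREx D1 cells, force-coupled to calcium signalling, were dye-loaded with a no-wash calcium kit. Compound was pin-added after a 10 s baseline. Fluorescence was read kinetically at 1 cycle/s for 180 s, with calcium rises flagged as agonism.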
Numbers without * were called inactive; ? = inconclusive; . = no result shown; ! = a repeat was not active. Only some compounds are listed: those with a hit (about 6.1% of all), similar ones and a draw of the others.

SMILES	DRD3 agonist	D1 antagonist	D1 PAM	DRD3 antagonist	D1 ag
COc1ccnc(N=CNOCc2cccc(Cl)c2Cl)c1C#N	1	-58*	-5	0	0
O=C(NCC(c1cccnc1)N1CCN(c2ccccc2F)CC1)c1ccco1 (centres undefined)	2	-7	2	6	0
Nc1c(C(=O)c2ccccc2)sc2snc(SCC(=O)c3ccccc3)c12	-1	7	4	-26	108*
Cc1ccc(NC(=O)c2cc(-c3cc(Cl)ccc3O)n[nH]2)cc1C	3	6	-8	46	1
CCOC(=O)[C@H]1[C@H]2COc3ccc(OC)cc3[C@@H]2N2C(=O)c3cc(OC)c(OC)cc3NC(=O)[C@@]12C	-11	-17	1	-61*	3
COc1ccccc1N(C)S(=O)(=O)c1ccc(C(=O)Nc2nccs2)cc1	-5	-66*	-5	46	0
CCCNC(=O)NS(=O)(=O)c1ccc(Cl)cc1	1	-20	-5	20	1
COc1ccc(N(CC(=O)N2CCN(Cc3ccccc3)CC2)S(C)(=O)=O)cc1OC	-4	29	-2	6	4
COCCn1c(C)cc(C2=NNC(=Nc3ccccc3F)SC2)c1C	-3	-4	0	-7	0
CC(C)c1ccc(NC(=O)[C@H](NC(=O)[C@@H]2Cc3ccccc3CN2)c2ccccc2)cc1	-19	12	-2	-98*	8
O=C(COC(=O)CNC(=O)c1ccccc1F)Nc1ncc(Cl)cc1Cl	2	-1	-4	2	3
Cc1cccc(NC(=O)[C@H](NC(=O)[C@@H]2Cc3ccccc3CN2)c2ccccc2)c1	-20	-2	3	-89*	6
O=[N+]([O-])c1cc(-c2nc(-c3ccccc3)no2)ccc1NCCc1ccccc1	7	-2	-3	.	-1
COc1cccc(NC(=O)COC(=O)C2CCCCC2)c1	0	.	.	-2	.
COc1ccc(CNC(=O)Cc2c(C)c3cc4c(C)coc4c(C)c3oc2=O)cc1	11	-1	6	.	5
O=S(=O)(c1ccc(C(F)(F)F)cc1)N1CCN(CCOc2ccccc2)CC1	-2	-39*	-4	-16	18
O=S(=O)(c1cccc(Cl)c1)n1c(/C=C/c2ccccc2Cl)nc2ccccc21	1	-33*	-3	.	-2
O=C(Nc1ccccc1NC(=O)c1ccc(F)cc1)c1ccc(F)cc1	4	-36*	-2	25	3
N=c1c(C(=O)NC2CCCCC2)cc2c(=O)n3ccccc3nc2n1CCc1ccccc1	-4	-25	-8	-14	0
O=C(Nc1ccccc1N1CCOCC1)c1cccnc1	8	-79*	-11	5	1
CCOc1ccccc1/C=C/C(=O)c1ccc(Cl)cc1	-7	-32*	-6	13	8
CCCN1C2CCCC1CC(NC(=S)Nc1cccc(C)c1C)C2 (centres undefined)	-6	-13	-13	-15	2
CCOC(=O)N1CCN(C(=O)COc2cccc3c2CCN(Cc2ccccc2F)C3=O)CC1	4	-31*	1	-11	1
Nc1c(CC(=O)O)cccc1C(=O)c1ccccc1	42*!	.	.	.	.
Cc1ccc(NC(=O)CN(C)C(=O)COC(=O)CNS(=O)(=O)c2ccc(Br)cc2Cl)cc1	2	-34*	-14	2	7
SMILES	DRD3 agonist	D1 antagonist	D1 PAM	DRD3 antagonist	D1 ag
OC(CN1CCN(c2ccccc2F)CC1)c1ccc(F)cc1 (centres undefined)	36*	-17	-12	-8	12
COc1ccc(NC(=O)Cn2c(NCC(C)O)nc3ccccc32)cc1Cl (centres undefined)	1	-70*	-10	5	1
COc1ccc(NC(=O)c2coc3ccccc23)cc1OC	-13	0	-2	-67*	0
O=C(CN1CCN(Cc2ccccc2F)C1=O)NC1CCCC1	-11	-30*	-2	-13	11
O=[N+]([O-])c1cc(S(=O)(=O)NC2=NCCCCC2)ccc1NCC1CCCCC1	-3	-33*	0	1	6
O=C(/C=C/c1ccco1)Nc1cccc(C(=O)Nc2ccccc2C(=O)O)c1	3	-3	-1	63	1
Cc1nn(CCCC(=O)Nc2ccccc2C(F)(F)F)c(=O)c2c1sc1ccccc12	3	-4	0	.	0
COc1ccc(CC(=O)NC(=S)Nc2ccc(S(N)(=O)=O)cc2)cc1	-5	10	-9	-5	34*
CCN(CC)CCSC(=O)C(c1ccccc1)c1ccccc1	-27	.	.	.	.
COc1ccc(S(=O)(=O)NCc2cccs2)cc1	-4	-32*	-3	39	3
Cc1ccc(C)c(CNC(=O)c2ccc3c(c2)nc2n3CCCCC2)c1	-12	9	0	.	-1
Cc1noc(-c2ccc(-c3noc(-c4cccc(F)c4)n3)cc2)n1	-13	4	0	.	0
O=C(NCc1ccccc1Cl)c1ccc2c(c1)nnn2C1CCCC1	-11	-34*	-4	.	7
Cc1ccc(-n2c(=O)c3c(c4cc(C)ccc4n3C)n(CC(=O)Nc3cc(C)cc(C)c3)c2=O)cc1	-8	3	-2	.	1
CC1(C)Cc2c(cnn2-c2cccc(F)c2)C(NC(=O)Cn2cccn2)C1 (centres undefined)	0	-12	-1	-9	5
O=C1CN(C(=O)CSc2nc3ccccc3c(=O)n2Cc2ccc(F)cc2)c2ccccc2N1	4	-59*	-8	-3	10
COC(=O)c1cnn(-c2nc(OC)cc(OC)n2)c1C	-7	5	-7	-25	1
Clc1ccc(C(c2ccccc2Cl)C(Cl)Cl)cc1 (centres undefined)	7	6	-3	-14	16
Cc1cc(NS(=O)(=O)c2ccc(NC(=O)C(C(C)C)N3C(=O)c4ccccc4C3=O)cc2)nc(C)n1 (centres undefined)	-6	4	-5	-75*	4
CN(C(=O)COC(=O)CSc1ccc([N+](=O)[O-])cc1)c1ccccc1	-9	-47*	.	-16	12
COc1ccccc1CNC(=O)CN1C(=O)NC2(CCCc3ccccc32)C1=O (centres undefined)	-3	-38*	-11	-3	2
CC(C)c1ccc(/C=C/C(=O)Nc2nn[nH]n2)cc1	.	-31*	-4	.	3
OCCC1CN(Cc2ccc3c(c2)CCO3)CCN1Cc1ccc(F)cc1 (centres undefined)	-16	-8	1	-59*	3

Compound activity deposited in PubChem BioAssay by National Center for Advancing Translational Sciences (NCATS).
